# ATXN2 expr inh = ATXN2 expression inhibition | HEK-293 ATXN2-luciferase reporter, luminescence, 24 h | AID 1745845 | Potency, µM (top dose mostly 57 µM), without a hit: at the highest dose activity change, negative = inhibition, most hits filed as inhibitors | 360,000 compounds, 0.72% hits; note: potency is the fitted concentration of half-maximal effect; % is set by controls: 0 for no effect and ±100 for the full control effect; nearly all actives have a fitted effect of over 55% in size
#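 ATXN2-luciferase reporter cells (luciferase flanked by upstream and downstream ATXN2 gene portions) were treated 24 h at 37 °C with compounds at up to 57 uM. SteadyGlo luminescence gave expression; GF-AFC fluorescence gave viability.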
# Integrin act MD = activates integrin-mediated alleviation for muscular dystrophy. 350,000 compounds, 0.064% hits. Potency, µM (doses to about 38.3 µM), for inactives: at the top dose activation, hits mostly activators. alpha7betagal myoblasts, beta-gal FDG fluorescence, 48 h. AID 624291;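 note: potency is the fitted concentration of half-maximal effect; 100% = response of the positive control SU9516; nearly all actives have a fitted effect of over 60% in size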
#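 alpha7betagal+/- myoblasts (passage 13, 250/well) treated 48 h at 37C with compounds at 1:260 dilution of DMSO stock. Lysed, then beta-galactosidase activity read as FDG fluorescence (ex 480/em 540) after 30 min, with pre-read for autofluorescence.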
# IL1B secr inh = blocks inflammasome-driven IL-1 beta release. AID 743279. activity change, % at 57.5 µM. 360,000 compounds, 4.7% hits. THP-1 LPS/ATP IL-1B secretion, AlphaLISA, 16 h; hits give low values; in the data active = activity change below about -50%; inconclusive = mostly about -30% to -49%; note: % is set by controls: 0 for no effect and ±100 for the full control effect
#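 THP-1 cells pretreated 1 hr with compounds (up to 57.5 uM final), then stimulated with LPS (250 ng/mL final) plus ATP (1.25 mM final); secreted IL-1B measured by AlphaLISA after 16 hr, decreased signal indicating inhibition.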
# D3 ag = D3 dopamine receptor (human) agonism; P35462; D3R DiscoveRx beta-arrestin cells, luminescence, 90 min; max activation, %; 410,000 compounds, 0.58% hits; in the data active = max activation above about 30%; note: 0% is about no effect
# Target sequence (P35462 whole entry, looked up): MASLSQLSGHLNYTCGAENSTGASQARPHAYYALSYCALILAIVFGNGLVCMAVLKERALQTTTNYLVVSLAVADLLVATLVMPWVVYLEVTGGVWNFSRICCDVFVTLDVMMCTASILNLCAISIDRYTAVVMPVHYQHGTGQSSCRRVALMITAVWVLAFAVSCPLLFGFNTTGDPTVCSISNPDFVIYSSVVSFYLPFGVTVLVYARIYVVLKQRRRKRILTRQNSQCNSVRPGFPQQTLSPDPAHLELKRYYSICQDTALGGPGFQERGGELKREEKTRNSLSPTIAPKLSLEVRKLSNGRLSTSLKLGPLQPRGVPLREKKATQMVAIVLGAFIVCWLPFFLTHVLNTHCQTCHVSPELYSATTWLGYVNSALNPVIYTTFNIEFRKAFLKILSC
#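 Agonist-mode cell screen: cells plated at 1500/well and incubated overnight at 37 °C, then exposed to library compounds for 90 min at 37 °C. Detection reagent was added for 30–60 min at room temperature, and luminescence was read.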
# DRD3 antagonist = antagonists of human D3 dopamine receptor; AID 652054; P35462; max response, negative = inhibition, %; 360,000 compounds, 2.5% hits; D3R cells, DiscoveRx beta-arrestin luminescence, antagonist mode; hits give low values; in the data active = max response below about -50%; inconclusive = no clear call, values can overlap the other calls; note: % is set by controls: 0 for no effect and ±100 for the full control effect
#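 Cells plated overnight at 1500 cells/well, then exposed to library compounds with dopamine controls for 90 minutes at 37 degrees C. DiscoveRx reagent added for 30–60 minutes at room temperature; luminescence read, quantitative HTS format.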
# S2 tox = reduces viability in counter-screen for ATXN expression inhibitors | Potency, µM (titrated, usually from 56.7 µM), usual class: cytotoxic | 400,000 compounds, 0.49% hits | S2 cells (HEK-293 line with an ATXN2-luciferase reporter) viability, CellTiter-Fluor protease fluorescence, 24 h; note: potency is the fitted concentration of half-maximal effect; nearly all actives have a fitted effect of over 40% in size
# * = called active by the depositor; i = inactive; u = inconclusive; x = no result shown; [ ] = remark or other dose. Rows were chosen to be rich in hits. Some 7% of all compounds tested hit in one or more screens of this group. Unless noted, calls come from the whole dose curve; as a rule, active = well fitted curve in the direction sought with a large enough effect; inconclusive = small, poorly fitted or top-dose-only effect, or another doubt; inactive = no such curve, though single readings can be large; an effect the other way counts as inactive or inconclusive.
SMILES,ATXN2 expr inh,Integrin act MD,IL1B secr inh,D3 ag,DRD3 antagonist,S2 tox
O=C(CCN1C(=O)COc2ccccc21)NCCC1=CCCCC1,-1.6%,-41.1%,-11.0,-21.1,-110.0*,i
CCc1cccc(NC(=O)c2cc3c(s2)-c2ccccc2OC3)c1,4.1%,x,x,-12.5,x,i
O=[N+]([O-])c1ccccc1OCCNCc1ccccc1,x,-23.1%,-8.3,24.5,-85.8*,u
CCOc1ccc2nc(N(CCN(CC)CC)C(=O)/C=C/c3cccs3)sc2c1,-2.4%,-81.6%,-96.7*,-10.8,-11.1,i
CCCCCn1c(CN2CCN(c3cc(Cl)ccc3C)CC2)nc2c1c(=O)[nH]c(=O)n2C,-32.2%,0.0%,u,86.8*,17.7,i
C=CCN1CCC(=O)C(C(=O)OCC)=C1C(=O)OCC,2.5%,-7.2%,-0.8,-0.9,10.0,i
O=C(C[C@H]1C[C@H](C(=O)N2CCOCC2)[C@@]2(CCC3CCCC3)c3[nH]c4cc(-c5ccco5)ccc4c3CCN2C1=O)NCc1ccco1,u,-19.6%,-55.3*,-14.7,-25.1,u
O=C(NC1CCCCC1)C1c2ccccc2OCC(=O)N1CCc1ccccc1 (stereo not drawn),11.1%,x,6.4,5.2,7.3,i
CC(C)CN(CC(C)C)c1ccc(/C=N/n2cnnc2)cc1[N+](=O)[O-],2.3%,14.6%,-55.3*,-18.8,-3.1,i
Cc1ccc(SC2=C[C@@]3(O)CC[C@@H](O)[C@@](Sc4ccc(C)cc4)(C2=O)[C@H]3O)cc1,-10.3%,x,-7.8,-4.3,0.0,i
CC(C)c1ccc(S(=O)(=O)/N=C2/C=C(Sc3ncn[nH]3)C(=O)c3ccccc32)cc1,14.1µM*,-59.0%,-100.1*,-6.1,-75.2*,u
C=CCOC(=O)C1=C[C@@H](c2ccc(Br)cc2)C[C@@H](OCCCCO)O1,-5.2%,1.3%,6.6,2.0,u,i
CCOC(=O)c1cc(-c2ccc(OC)cc2F)nc2c1c(C)nn2CCC#N,1.0%,3.9%,-50.0*,28.2,25.6,i
COc1ccc(O)c(-c2nc(N)nc(N)n2)c1,15.9%,31.1%,-97.7*,5.2,-12.2,i
CCOC(=O)c1cc([N+](=O)[O-])cc([N+](=O)[O-])c1Sc1ncnc2nc[nH]c12,u,-51.9%,-100.1*,-24.8,-86.0*,x
O=c1c(Cl)c(Cl)cnn1-c1ccccc1,u,-60.4%,-98.8*,-5.5,u,u
CC[C@H](c1ccc(O)cc1)[C@@H](CC)c1ccc(O)cc1,u,x,x,6.1,x,u
Cc1cc(=O)[nH]c(N2CCCC2)n1,3.2%,9.1%,6.2,-3.2,0.0,i
O=c1c2c(nc3n1CCCCC3)sc1c(O)c(Br)ccc12,-23.9%,3.1%[7.66 µM],3.4,-3.4,-21.7,i
CCC1Oc2ccc(C)cc2N(CC(=O)N(Cc2ccc(C)o2)C2CCCC2)C1=O (stereo not drawn),-4.0%,-8.6%,-66.6*,-6.5,u,i
OC(COc1ccc(CNCCc2ccc(C(F)(F)F)cc2)cc1)CN1CCCCC1 (stereo not drawn),u,-67.9%,-23.6,-12.1,u,u
CCOc1ccc(-c2n[nH]c3c2C(c2cccs2)N(c2ccc(Br)cc2)C3=O)cc1 (stereo not drawn),x,x,x,3.4,x,x
CCOc1ccc(NC(=O)CCN2CCN(c3ccccc3F)CC2)cc1,-21.4%,0.0%,42.1,12.5,u,u
N#C/C(=C\c1ccco1)C(=O)NCc1ccccc1,x,-31.9%,0.0,-1.1,-8.4,i
Oc1ccc(C[C@H]2CN([C@@H](Cc3cccc(O)c3)CN3CCC[C@@H]3CN3C(=S)NC[C@@H]3Cc3ccccc3)C(=S)N2CC2CCCCC2)cc1,15.8µM*,x,-11.8,-19.2,u,12.6µM*
SMILES,ATXN2 expr inh,Integrin act MD,IL1B secr inh,D3 ag,DRD3 antagonist,S2 tox
O=[N+]([O-])c1cccc(/C=N/Nc2cc(N3CCOCC3)ncn2)c1,x,4.9%,-68.2*,2.1,16.4,i
O=C(CN1CCN(c2cccc(C(F)(F)F)c2)CC1)NCc1ccccc1,-14.9%,-25.1%,-55.2*,-9.2,-14.5,i
CN(CC(=O)Nc1cccc(F)c1)C(=O)CSc1ccccc1,3.8%,15.6%,-1.8,-15.7,-6.9,i
COc1cc(OC)c(C(=O)Nc2ccncc2)cc1OC,-24.6%,-3.8%,-60.1*,-6.1,1.1,i
CCCCc1ccc(NC(=O)CSc2nc3ccccc3nc2N2CCCCC2)cc1,2.1%,x,x,25.3,x,i
N#CC(=C1C=CC(=NO)C(Cl)=C1)c1ccccc1,0.0%,x,-97.7*,-13.1,-81.5*,i
CCCn1cc(S(=O)(=O)c2ccccc2)c(=O)c2cc(F)c(N3CCCC3)cc21,6.5%,x,x,6.5,x,i
N#Cc1ccc(C(=O)N2CCC3CC2c2cc(-c4ccccc4)ccc23)cc1 (stereo not drawn),3.9%,-3.4%,-5.0,-1.9,0.0,i
O=C(Nc1cccc(S(=O)(=O)N2CCOCC2)c1)c1cc2ccccc2o1,-5.2%,32.8%,-11.2,-12.7,-22.7,i
CCOc1ccccc1NC(=O)CSc1nnc2[nH]c(=O)cc(C)n12,x,x,x,-16.7,x,x
COc1cccc(NC(=O)NCCCN2CCN(c3ccc(F)cc3)CC2)c1,-24.1%,-27.9%,-11.2,-29.9,-55.9*,i
COc1ccc(C[C@H]2CN3C(=NC[C@@H]3C(C)C)N2CCNC(=O)c2ccc(C)c(Br)c2)cc1,u,-44.1%,-63.1*,-55.0,-64.3*,x
CC(=O)Nc1ccc(NC(=O)C2Cc3c(-c4cccc(NC(C)=O)c4)ccnc3O2)cc1 (stereo not drawn),6.8%,x,-24.6,-13.7,0.0,i
Cc1ccccc1OCCNC(=S)Nc1ccccc1,0.9%,-17.6%,-12.8,-7.7,-0.5,i
O=C(Cn1nc(C(F)(F)F)c2c1CCCC2)NC1CCCC1,0.9%,-6.2%,-15.0,-5.3,-55.1*,i
CN(C)CCN(C(=O)c1ccc2c(c1)OCCO2)c1nc2c(Cl)cccc2s1,-11.0%,2.5%,1.4,-6.4,-25.8,i
O=C(COc1ccc2ccccc2c1)NCCc1ccc2c(c1)OCCO2,-36.3%,-13.8%,-13.6,-9.0,-13.0,i
O=C(N/N=C\c1cc(Cl)ccc1O)c1ccc(S(=O)(=O)N2CCCCC2)cc1,2.51µM*,-36.1%,61.8,4.1,1.4,i
